AMA1 RON2 block: AMA1-RON2 (P. falciparum) interaction inhibition | AlphaScreen AMA1-biotinylated RON2 peptide binding | Potency, µM (titrated, usually from 58.2 µM), actives largely listed as inhibitors | hit rate 0.2% among 360,000 | AID 720542; note: nearly all actives have a fitted effect of over 45% in size
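AMA1 (3D7) with his tag at 25 nM final met compounds first, then biotinylated RON2 peptide at 25 nM; detection used donor plus acceptor beads, 10 µg/mL apiece, read by AlphaScreen after 30 min at room temperature.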
Pf growth 48h: inhibits P. falciparum growth in the first generation, 48 h; Potency, µM (doses to about 28.7 µM), hits mostly inhibitors; hit rate 5.9% among 310,000; P. falciparum luciferase growth in erythrocytes, 48 h
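Here the parasites carry a stable luciferase gene and grow inside erythrocytes in Albumax-based RPMI medium with compound for one erythrocytic cycle. Activity is scored as loss of luminescent signal.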
Pf growth 96h: inhibits malaria parasite growth, 96 h; P. falciparum luciferase reporter growth, 96 h; Potency, µM (titrated, usually from 28.7 µM), usual class: inhibitors; hit rate 6.9% among 320,000
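P. falciparum expressing integrated firefly luciferase grown in erythrocytes (2% hematocrit, 0.05% parasitemia final) with compounds for 96 hours at 37 C, 5% CO2. Growth inhibition read as loss of luminescence after adding luciferase detection reagent.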
HCV inhibitor: HCV inhibition; Huh7.5.1 HCVcc-Cre infection, luciferase reporter, 44 h; hit rate 3.4% among 340,000; Potency, µM (highest dose often 41.8 µM), hits mostly inhibitors
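Infectious HCV cell culture screen: compound-treated cells (1,000/well, pre-plated 4 h) are infected with HCVcc-Cre at roughly 0.5 moi and grown 44 h. Infection is quantified by luciferase signal after 15 min substrate incubation at room temperature.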
A number is an active result; – = inactive; ? = inconclusive; · = not tested or not shown; [ ] = dose if it differs, or a comment. This is a sample that favours compounds with a hit; in the whole collection about 11% have one here. Calls come from the whole dose curve; as a rule, active = well fitted curve in the direction sought with a large enough effect; inconclusive = small, poorly fitted or top-dose-only effect, or another doubt; inactive = no such curve, though single readings can be large; an effect the other way counts as inactive or inconclusive.

SMILES	AMA1 RON2 block	Pf growth 48h	Pf growth 96h	HCV inhibitor
CCCNC(=O)C(Cc1ccccc1)NC(=O)c1ccc(-c2ccccc2)cc1 (stereo not given)	–	–	1.47µM	–
Cn1cc(/C=N\NC(=O)c2cccs2)c2ccccc21	–	–	5.86µM	–
COC(=O)c1ccc(C2/C(=C(\O)c3ccc(OC)c(C)c3)C(=O)C(=O)N2c2cc(C)on2)cc1 (stereo not given)	–	–	–	–
CCOC(=O)c1sc(NC(=O)OC)c(C(=O)OC)c1C	–	–	–	?
CCC(C(=O)O)n1nnc(-c2ccc(OCc3ccccc3)c(OC)c2)n1 (stereo not given)	·	–	4.7µM	·
COc1ccc(-c2noc(C3CCCN(C(=O)c4ccc(C)cc4)C3)n2)cc1 (stereo not given)	–	–	–	13µM
COC(=O)NCC12CC3CC(C1)CC(CNC(=O)OC)(C3)C2	–	?	?	–
CSc1ccccc1NC(=O)c1noc2c1CCC2	–	13µM	·	?
C=C(C)COc1ccc(-c2n[nH]c(C)c2Oc2ccccc2OC)c(O)c1	–	5.2µM	4.7µM	32µM
CCc1c(C)[nH]c2ccccc2c1=O	–	1.7µM	–	–
Cc1n[nH]c(C)c1Cc1c(F)cccc1Cl	–	–	–	–
O=C(CSCC(=O)NN=Cc1ccccc1O)NN=Cc1ccccc1O	–	·	·	?
Cc1ccc(N2C(=O)CC2(C#N)c2ccc(OCc3ccccc3)cc2)cc1 (stereo not given)	–	·	?	–
Cc1nc2ccccn2c1/C(O)=C1\C(=O)C(=O)N(CCN2CCOCC2)C1c1cccnc1 (stereo not given)	–	–	–	1µM
CN(c1ccccc1)S(=O)(=O)c1cccc(NC(=O)c2cncc(Br)c2)c1	–	10µM	8.3µM	?
CCC(=O)Nc1ccc(N2CCN(C(=O)c3ccco3)CC2)c(Cl)c1	?	–	?	–
CCn1c(-c2cc(-c3ccccc3OC)nc3ccccc23)n[nH]c1=S	–	2.6µM	3.3µM	?
CC(=O)NC(c1ccc2ccccc2c1)c1ccc2cccnc2c1O (stereo not given)	–	?	–	2.5µM
CC(C)(C)c1ccc(NC(=O)N2CCCN(c3ccc([N+](=O)[O-])cn3)CC2)cc1	–	8.3µM	?	–
CCOC(=O)c1c(S(=O)(=O)NCC(=O)Nc2cc(C)ccc2OC)c(C)n(C)c1C	–	–	9.28µM	–
O=C(O)c1ccc(CN2C(=O)c3ccc(C(=O)O)cc3C2=O)cc1	–	–	–	–
Cc1cccnc1C(NC(=O)C1CCN(Cc2ccc(Cl)cc2)CC1)c1ccc(F)cc1 (stereo not given)	–	·	·	·
CN(C)c1ccc(/C=N/NC(=S)NCc2ccccc2)cc1	?	?	11.7µM	–
Cc1cn([C@H]2C[C@H](O)[C@@H](CCC(=O)NCc3ccccc3)O2)c(=O)[nH]c1=O	–	·	·	3.55µM
CN(C)CC1CCC/C(=C\c2ccc(OC(=O)c3ccc(Cl)cc3)cc2)C1=O (stereo not given)	–	·	·	11µM
SMILES	AMA1 RON2 block	Pf growth 48h	Pf growth 96h	HCV inhibitor
N#Cc1nc(NCC(F)F)nc(Nc2cc(F)cc(F)c2)n1	·	10.4µM	?	·
CCCN(CCC)CCCNC(=O)c1cn(C)c2ccc(S(=O)(=O)N(C)C3CCCCC3)cc2c1=O	–	?	–	–
O=[N+]([O-])c1ccc2c(c1)ncn2-c1ccccc1	–	–	?	?
Cc1c(C(C)(C)C)c(C=S)n2ccccc12	–	·	10µM	–
COc1cc(OC)c2ccc(=O)oc2c1C(CCN1CCCC(C)C1)c1ccc(N(C)C)cc1 (stereo not given)	?	?	?	–
CCCN(c1ccccc1C(=O)O)S(=O)(=O)c1ccc2c(c1)n(C)c(=O)n2C	–	–	0.83µM	–
CCN(CC)S(=O)(=O)c1ccc2nc(SC)sc2c1	–	?	·	–
Cc1noc(C)c1S(=O)(=O)Nc1ccc(C(=O)Nc2ccc(OC(F)(F)F)cc2)cc1	–	–	?	14µM
COc1ccccc1C(=O)NC(=O)COC(=O)c1nc(Cl)ccc1Cl	–	–	–	–
Clc1ccccc1N/N=C/c1ccc2c(c1)OCO2	?	–	–	–
COc1cccc(-c2cc(C(=O)Nc3ccn(Cc4ccc(C)cc4)n3)no2)c1	–	?	–	?
CCNc1sc(C(=O)c2cccs2)c(N)c1C#N	–	–	–	13µM
Cc1ccc(-n2c(C3CC3c3ccc(Cl)cc3)n[nH]c2=S)cc1 (stereo not given)	–	·	9.28µM	–
Cc1cc2nn(-c3cccc4ccccc34)nc2cc1NC(=O)c1cccs1	–	·	7.38µM	?
CCCCn1c(N)c(N(CC(C)C)C(=O)c2ccc(S(=O)(=O)N3CCCCCC3)cc2)c(=O)[nH]c1=O	–	?	?	–
COc1cccc(CNCCc2c[nH]c3ccccc23)c1OCc1ccc(F)cc1	–	?	·	?
Cc1ccc(OC(=O)C2CSC3(C)CCC(=O)N23)c(Br)c1 (stereo not given)	–	–	5.9µM	–
Cn1c2c(c(=O)[nH]c1=O)C(c1cccc(O)c1)C1=C(N2)c2ccccc2C1=O (stereo not given)	–	?	–	?
Nc1nc(-c2ccccn2)nc(N)c1Cc1ccc(Cl)cc1Cl	–	1.9µM	1.3µM	3.5µM
Cc1noc(C)c1C(=O)N1CCC1(C)C(=O)NS(=O)(=O)c1cccs1 (stereo not given)	–	·	·	·
c1cncc(-c2csc(-c3cccnc3)n2)c1	–	–	–	–
CCN(CC)c1ccc(/C=N/N2C(=O)c3ccccc3C2=O)cc1	–	–	–	–
Cc1ccc(S(=O)(=O)N2CCCCC2)cc1NC(=O)COC(=O)c1ccccc1F	–	–	–	–
CC(C)c1ccc(C2(O)C(=O)Nc3cc(Br)ccc32)c(O)c1 (stereo not given)	–	13µM	13µM	–
CN(CC(=O)N1CCN(Cc2ccccc2)CC1)C(=O)Cc1cccc2ccccc12	–	?	?	?
SMILES	AMA1 RON2 block	Pf growth 48h	Pf growth 96h	HCV inhibitor
CNc1ncnc2c1ncn2[C@H]1CN(Cc2ccncc2)C[C@@H](CO)O1	–	·	·	·
O=C(NCc1ccccc1)c1ccc(S(=O)(=O)N2CCCc3ccccc32)cc1	–	–	?	12.6µM
NC(=O)C1CCN(C(=O)CCNS(=O)(=O)c2cc(Br)cnc2N)CC1	–	–	–	–
CC(C)C(c1nnnn1Cc1ccco1)N1CCN(c2cccc(Cl)c2)CC1 (stereo not given)	–	–	–	–
COc1ccc(N2CCN(C(CNS(=O)(=O)c3ccccc3)c3ccccc3)CC2)cc1 (stereo not given)	?	–	–	–
CC(C)C(=O)Nc1cccc(C(=O)Nc2cc([N+](=O)[O-])ccc2Cl)c1	–	?	–	?
Cc1cccc2c(N)c3c(nc12)N(C)CC3	–	–	–	–
O=C(NC(=O)c1ccccc1)Nc1cccc(S(=O)(=O)N2CCCCC2)c1	–	–	?	–
COC(=O)Nc1ccc(S(=O)(=O)N2c3ccccc3CCC2C)cc1 (stereo not given)	–	14.7µM	–	–
COc1ccccc1NC(=O)N(Cc1ccccc1)c1ccccn1	–	12µM	?	–
COc1ccc(C2(C)NC(=O)N(CC(=O)NCC(=O)Nc3ccc(F)c(F)c3F)C2=O)cc1OC (stereo not given)	–	·	·	–
C1=C(CCNc2ncnc3nc[nH]c23)CCCC1	–	?	?	10µM
Cc1ccc(OCC(=O)Nc2ccc(N3CCCC3)cc2)cc1C	–	12µM	–	?
CCc1nc2ccc(C(=O)NCc3ccccc3OC)cn2c1N(CC)CCN(C)C	–	·	·	·
